# Source: PubChem (National Center for Advancing Translational Sciences (NCATS))
# Compounds with a hit are over-represented: about 19% of the library has one in this group of screens.
# Giardia kill: Giardia lamblia killing. Giardia lamblia trophozoite viability. activity change, % at 7.66 µM, hits read low. actives 0.15% (n = 340,000). AID 540267; in the data active means activity change below about -80%; inconclusive means between about -30% and that limit;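 further: parasites exposed to compound for two days anaerobically before the ATP read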
#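 Trophozoite viability was measured as ATP-dependent luminescence, read 15-30 min after reagent addition. Before that, parasites at 100 cells/well were exposed to compounds for 48 h, anaerobically, at 37 deg C.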
# TDP1 cell CPT: growth inhibition of DT40 Tdp1-/-;hTDP1 cells with camptothecin (screen for TDP1 inhibitors); chicken DT40 Tdp1-/-;hTDP1 cells + 20 nM CPT, ATP luminescence, 48 h; Potency, µM (series often up to 46.2 µM), inactives show top-dose activity change, negative = growth inhibition, most hits filed as inhibitors; actives 12% (n = 420,000); further: potency means the concentration at half of the fitted maximal effect; nearly all actives have a fitted effect of over 55% in size
#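 Chicken DT40 Tdp1-/- cells stably complemented with human TDP1 were seeded at 400 cells/well in medium containing 20 nM camptothecin, exposed to pin-transferred compounds, and grown at 37 °C for at least 48 hr. Viability was read as ATP luminescence.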
# TDP1 inh: TDP1 (human) enzyme inhibition. recombinant TDP1, AlphaScreen DNA substrate cleavage. Potency, µM (series often up to 130 µM), inactives show top-dose activity change, negative = inhibition, hits mostly inhibitors. actives 0.28% (n = 350,000); further: potency means the concentration at half of the fitted maximal effect; nearly all actives have a fitted effect of over 40% in size
# Target sequence (Q9NUW8 whole entry, looked up): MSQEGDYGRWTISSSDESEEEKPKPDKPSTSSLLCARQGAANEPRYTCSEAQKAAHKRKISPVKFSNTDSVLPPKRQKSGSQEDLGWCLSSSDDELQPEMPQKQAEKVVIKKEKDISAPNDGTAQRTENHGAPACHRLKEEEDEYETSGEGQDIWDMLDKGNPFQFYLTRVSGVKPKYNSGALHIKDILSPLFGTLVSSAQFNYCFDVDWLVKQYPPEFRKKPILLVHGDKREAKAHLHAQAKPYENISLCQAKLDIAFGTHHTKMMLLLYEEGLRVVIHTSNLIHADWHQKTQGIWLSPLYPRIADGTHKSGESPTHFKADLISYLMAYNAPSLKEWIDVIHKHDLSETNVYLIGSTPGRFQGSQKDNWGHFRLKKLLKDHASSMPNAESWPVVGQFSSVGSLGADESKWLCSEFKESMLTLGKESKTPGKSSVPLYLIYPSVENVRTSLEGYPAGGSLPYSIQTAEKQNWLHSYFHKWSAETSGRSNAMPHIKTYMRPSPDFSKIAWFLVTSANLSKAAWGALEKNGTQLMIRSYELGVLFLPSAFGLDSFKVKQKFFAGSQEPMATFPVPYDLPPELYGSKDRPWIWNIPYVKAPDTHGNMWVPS
#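 Compounds were preincubated with Tdp1 (1 nM final) for 15 min at room temperature before substrate (15 nM final) started a 5 min reaction; beads (10 ug/ml final) were then added for 10 min before AlphaScreen detection.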
# ELG1 DNA repair: inhibitors of ELG1-dependent DNA repair in HEK293T cells. actives 2.3% (n = 330,000). AID 504467. Potency, µM (doses to about 46.1 µM), inactives show at the highest dose activity change, negative = inhibition, usual class: inhibitors. HEK293T ELG1-luciferase reporter, luminescence, 16 h; DNA damage induced by 5-fluorouridine; further: potency means the concentration at half of the fitted maximal effect; nearly all actives have a fitted effect of over 55% in size
#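 Quantitative HTS, concentration-response format. 2,000 cells/well co-treated with 5-fluorouridine and compound, 16 hr in 5% CO2 at 37 °C; ONE-Glo luminescence read after 30 min.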
# IL1B secr inh: inhibitors of inflammasome signaling (IL-1 beta secretion) | THP-1 LPS/ATP IL-1B secretion, AlphaLISA, 16 h; stronger effect = lower value | activity change, % at 57.5 µM | actives 4.7% (n = 360,000) | AID 743279; in the data active means activity change below about -50%; inconclusive means mostly about -30% to -49%
#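 Secreted IL-1B measured by AlphaLISA bead assay after 16 h compound exposure of THP-1 cells; compounds (final up to 57.5 uM) added 1 h before LPS (250 ng/mL) and ATP (1.25 mM) stimulation; lower signal means less secretion.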
# DT40 TDP1 no CPT: qHTS for Inhibitors of human tyrosyl-DNA phosphodiesterase 1 (TDP1): qHTS in cells in absence of CPT; Potency, µM (series often up to 46.2 µM), for inactives: at the highest dose activity change, negative = growth inhibition, most hits filed as inhibitors; DT40 Tdp1-/- hTDP1 cells, no CPT, ATP luminescence, 48 h; actives 15% (n = 420,000); further: potency means the concentration at half of the fitted maximal effect; nearly all actives have a fitted effect of over 55% in size
#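 Chicken DT40 Tdp1-/- cells complemented with human TDP1, screened without camptothecin (DMSO vehicle only), 400 cells/well. Compounds pin-transferred, cells incubated at 37 °C for at least 48 hr. Growth read as ATP-dependent luminescence (CellTiter-Glo, 30 min at RT).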
# * = called active by the depositor; ? = inconclusive; . = not tested or not shown; [ ] = dose if it differs, or a comment. Unless noted, the call rests on the fitted dose curve; in most records, active means well fitted curve in the direction sought with a large enough effect; inconclusive means small, poorly fitted or top-dose-only effect, or another doubt; inactive means no such curve, though single readings can be large; an effect the other way counts as inactive or inconclusive. On the % scale 0 is the no-effect control and ±100 the full control effect.
SMILES,Giardia kill,TDP1 cell CPT,TDP1 inh,ELG1 DNA repair,IL1B secr inh,DT40 TDP1 no CPT
Cc1ccc(C2C(C#N)=C(N)Oc3cc(C)oc(=O)c32)o1 (stereo unspecified),23,18µM*,-2%,?,-5,18µM*
COc1ccc(Oc2ncc3nc(-c4cccc(C#N)c4)c(=O)n(C)c3n2)cc1,.,10%,.,.,.,28%
CCOC(=O)c1c(N2C(=O)CC(Sc3ccccc3C(=O)O)C2=O)sc(C)c1C (stereo unspecified),-19,23µM*,-8%,2%,-11,?
CN(C)c1ccc(N=Cc2nc(-c3ccccc3)oc2OC(=O)c2cccc(Cl)c2)cc1,-4,?,2%,?,-16,?
COc1cc(-c2cc(C)c3cccc(OC)c3n2)cc2c1OCCN(C(=O)CCn1ccc(C)n1)C2,.,-16%[9.04 µM],.,.,.,23µM*
Cc1ccc(-c2nnn3c2nc(NCCc2ccc(S(N)(=O)=O)cc2)c2ccccc23)cc1,-5,-19%,3%,?,28,?
COc1ccccc1N1CCc2c(C)nc3c(OC)cccc3c21,24,5.8µM*,4%,-9%,-72*,4.1µM*
CCN(CC)C(=O)COc1ccc2c3c(c(=O)oc2c1)CCCC3,-16,-9%,.,12%,-19,-23%
CC1=NN(C(=O)c2ccccc2Cl)C(O)(c2cccnc2)C1 (stereo unspecified),6,?,8%,2%,-7,5.8µM*
O=C(NCc1cccc(Br)c1)c1cccn1-c1nnc(N2CCCCC2)s1,.,?,3%,.,.,15µM*
O=C(Cc1cccc(NC(=O)C2CCCN(C(=O)CCc3ccccc3)C2)c1)Nc1cccc(C(=O)N2CCOCC2)c1 (stereo unspecified),1,?,.,.,-4,?
CSc1ccccc1C(=O)N1CCN(c2ncccn2)CC1,-9,-9%,-2%,-5%,48,3%
CC(=O)OCC1=C(C(=O)O)N2C(=O)C(NC(=O)CSc3ccncc3)[C@@H]2SC1 (stereo partly specified),.,-2%,14µM*,.,.,-6%
CC1=C(C(=O)N(C)C)CC(CC(=O)NCC2CCCCC2)C(=O)N1Cc1ccc(C(C)(C)C)cc1 (stereo unspecified),.,?,.,.,-22,16µM*
CCc1ccc(NC(=O)CSc2nccn2-c2cccc(C)c2C)cc1,.,23µM*,12%,.,.,21µM*
COc1ccc(SCC(Cc2ccccc2)N2CCN(C)CCC2=O)cc1 (stereo unspecified),7,.,14%,.,.,.
CN1OC[C@@H]2CN(Cc3cc(Cl)cc(Cl)c3)[C@H](c3cccc(Br)c3)C[C@@H]21,-29,?,.,.,-27,21µM*
COCC1CCN(C(=O)c2cc(COc3cccc4cnccc34)on2)CC1,3,9.2µM*,5%,-18%,-53*,4.1µM*
Cn1c(C(=O)NCc2ccccc2F)cc2oc3ccccc3c21,.,?,6%,.,.,?
COc1ccc(S(=O)(=O)N2CCCCCC2)cc1NC(=O)c1ccccc1F,2,16µM*,-5%,?,0,-80%
Cc1sc(NC(=O)c2ccccc2)c(C(c2ccc(Cl)cc2)N2CCN(CCO)CC2)c1C (stereo unspecified),-10,23µM*,-2%,-14%,-66*,26µM*
